Compounds without any hit were thinned out: in the full panel of roughly 83,000, 20% have a hit.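 Single-dose data. Exposure time 48 hours. Values below 10 considered active.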 Activity calls are given as the source filed them.

The test system of this assay is MOLT-4 leukemia. Put plainly: NCI-60 one-dose screen, 48 h (100 = growth as untreated, 0 = no growth, -100 = all killed). To be noted: 10 µM unless noted.
On to `Oc1cccc2ccc(-c3nnc(SCc4ccc(O)c5ncccc45)o3)nc12`, for which the growth was 17.4% (inactive). As to `COC(=O)c1[nH]nc2c1C1(C(=O)N(C)c3ccccc31)C(C#N)=C(N)O2` (configuration not stated), the growth is 112% (inactive).

In the case of `CC1=NC2=NN3C(=NN2C(c2ccccc2)=C1)N=NC(c1ccc(Br)cc1)=C3c1ccc(Br)cc1`, the growth is 99.8% (inactive). The value for `Cn1ccnc1C(=O)/C=C/c1ccc(NC(=O)c2c(F)c(F)c(F)c(F)c2F)cc1` was 85.2% (inactive); that for `N#Cc1cccc(CN2CCC3=C(C2)C(=O)N(Cc2ccc(Cl)cc2)C2=NCCCN23)c1` was 48.3% (inactive).

As for `Cc1nn(-c2ccccc2)c2ncnc(N/N=C/c3ccccc3O)c12`, the growth is 14.3% (inactive). The value for `COc1ccc(CCN2C(=O)CSC2=S)cc1` was 94.6% (inactive); that for `CC(=O)N1C(=S)NC(=O)C1CC(C)C` (configuration not stated) was 105% (inactive); that for `Cc1ccc2sc3c(c2c1)OC(N)=C(C#N)C3c1cccc(F)c1` (configuration not stated) was 17.5% (inactive). As for `COc1cc(-c2nc(SC(C)C)n(C(C)C)c(=O)c2C#N)ccc1OCc1ccccc1`, the figure is 22.1% (inactive); as for `C/C(=N\O)[C@H]1C[C@]23CC[C@]4(C)[C@H](CC[C@@H]5[C@@]6(C)CC/C(=N/O)C(C)(C)[C@@H]6CC[C@]54C)[C@H]2[C@H](C)C1(C)OC3`, 98.7% (inactive); as for `NS(=O)(=O)c1ccc(-n2cc(-c3cccc(NC(=O)c4ccc(N5CCOCC5)c(C(F)(F)F)c4)c3)nn2)cc1`, 11% (inactive). On to `O=C1/C(=C/C=C/c2ccco2)SC(=S)N1c1ccccc1`, for which the growth was 60.2% (inactive). As to `CNC(=O)c1cc(Oc2ccc3nc(NC(=O)c4cc(N5CCOCC5)cc(C(F)(F)F)c4)sc3c2)ccn1`, the growth is 65.5% (inactive). `CCCCCc1ccc(S(=O)(=O)Nc2cccc(-c3csc(NC(=O)CCCCCN4CCN(CCO)CC4)n3)c2)cc1`: the growth is 14.7% (inactive).

With `CNC(=O)c1cc(Oc2ccc3nc(NC(=O)c4cccc(OC(F)(F)F)c4)sc3c2)ccn1`, the growth was 73.3% (inactive). As for `Cc1cc(C)c(N2C(=O)CC(Nc3ccc(Cl)cc3Cl)C2=O)c(C)c1` (configuration not stated), the figure is 103% (inactive). The value for `Cc1ccc(C(=O)NN2C(=O)/C(=C/C=C/c3ccco3)SC2=S)cc1` was 40.7% (inactive).

On to `CC/C(=C/c1c(O)cccc1OC)c1ccc2c(OC)cccc2[o+]1`, for which the growth was 104% (inactive).

Consider `Cc1ccc2c(c1)C(=O)/C(=C/c1cccc(F)c1)S2`, for which the growth is 106% (inactive). As for `COc1cc(/C=C2\C(=O)Nc3ccccc32)ccc1OCc1ccc(F)cc1`, the figure is 96.8% (inactive). As for `N/C(=N\C(N)=N\c1nc2ccccc2s1)c1ccc(C(F)(F)F)cc1`, the figure is 68.6% (inactive); as for `O=C(Nc1ccc(N=Cc2c(O)[nH]c3ccccc23)cc1)Nc1nccs1`, 32.2% (inactive); as for `O=C(Nc1nonc1-c1ccccc1)c1ccc(C(F)(F)F)cc1`, 69.1% (inactive). The value for `Cn1ccnc1C(=O)/C=C/c1ccc(NC(=O)c2ccc(F)cc2)cc1` was 16.6% (inactive); that for `Nc1nc(-c2cccc([N+](=O)[O-])c2)c(N=Nc2ccccc2)s1` was 50.8% (inactive). Regarding `Cc1ccc(N2C(=O)/C(=C/C=C/c3ccco3)SC2=S)cc1`, the growth was 9.93% (active). As for `COc1cc(OC)c(S(N)(=O)=O)cc1C(=O)/C=C/c1ccc(C)cc1`, the figure is 21.1% (inactive); as for `CN1CCC(n2cc(Nc3ncc4c(=O)n(-c5c(Cl)cccc5Cl)cc(Br)c4n3)cn2)CC1`, 13% (inactive); as for `C#CC(=O)N(c1ccc(OC)cc1OC)C(C(=O)NCC(=O)OCC)c1cccs1` (configuration not stated), -22.2% (active). With `COc1ccc(/C=C(/C)c2ccc3ccc(OC)cc3[o+]2)c(O)c1`, the growth is 34.7% (inactive).

On to `Cc1ccc(-c2cc3nc(C(Cl)Cl)nc(C)n3n2)cc1`, for which the growth was 103% (inactive).

These data come from PubChem BioAssay (NCI).
